From the supplement of paper PMC3334620
Over roughly 33,000 sequences, “E-score (-0.5 to 0.5)” has its median near -0.054; the highest 2% begin near 0.35. The full list was thinned out, with the highest values kept by preference.

Target: T1, Stb5 (UniProt P38699)
T1 sequence: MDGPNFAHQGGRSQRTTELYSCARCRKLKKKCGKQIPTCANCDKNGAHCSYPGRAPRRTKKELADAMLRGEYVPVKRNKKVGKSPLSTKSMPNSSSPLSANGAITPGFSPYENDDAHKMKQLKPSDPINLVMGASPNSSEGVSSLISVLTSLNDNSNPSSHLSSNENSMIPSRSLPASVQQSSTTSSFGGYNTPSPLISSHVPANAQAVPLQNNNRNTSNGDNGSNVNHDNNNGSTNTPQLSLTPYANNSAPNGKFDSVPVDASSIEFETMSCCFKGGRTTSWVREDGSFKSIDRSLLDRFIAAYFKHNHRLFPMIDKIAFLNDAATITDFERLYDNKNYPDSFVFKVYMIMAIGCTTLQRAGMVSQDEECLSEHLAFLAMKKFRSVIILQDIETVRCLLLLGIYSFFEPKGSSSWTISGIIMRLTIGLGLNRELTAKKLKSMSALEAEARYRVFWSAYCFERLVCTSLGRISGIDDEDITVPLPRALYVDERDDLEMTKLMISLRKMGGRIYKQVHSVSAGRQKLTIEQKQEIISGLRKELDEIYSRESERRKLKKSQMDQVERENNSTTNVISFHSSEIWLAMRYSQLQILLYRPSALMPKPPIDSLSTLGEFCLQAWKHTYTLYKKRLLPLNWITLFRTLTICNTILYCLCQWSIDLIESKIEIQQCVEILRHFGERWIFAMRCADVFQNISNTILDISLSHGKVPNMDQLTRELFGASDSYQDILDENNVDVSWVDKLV
Assay: PBM E-score (8-mer binding enrichment) (E-score (-0.5 to 0.5)); higher = stronger / more preferred TF binding
Conditions: protein concentration: 200 nM; construct: GST-full length
Description: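 Universal 'all 10-mer' protein binding microarrays (Agilent AMADID 015681) probed with GST-tagged S. cerevisiae TFs (full-length or DBD) made by in vitro transcription/translation (PURExpress), about 100-200 nM. Bound TF was detected with fluorescent anti-GST. Each ungapped 8-mer (which stands for itself and its reverse complement) is scored by the PBM enrichment score (E-score), a modified Wilcoxon-Mann-Whitney statistic from -0.5 to +0.5, computed with the Universal PBM Analysis Suite. Scale: above 0.35 generally sequence-specific binding.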

Sequence	PBM E-score
ACGGGGCT	0.366
CATAAAGC	-0.0703
AACGTCCC	-0.0635
AAGTGCCA	-0.182
ACCGGTGA	0.319
ACCGGACC	0.354
CGGAAATA	0.399
AGCGCAGA	-0.0263
AAGCGGAT	0.297
ATGCTCCC	-0.0728
ACAGACGT	-0.141
CCCCGCTA	0.399
TAACCCGA	0.225
CGGTGACA	0.42
CCCGCCGA	0.345
ACCCGGTC	0.204
ATCTTGGG	-0.145
AATAGCAG	-0.0777
AATCGCCG	0.407
AATCCCAT	-0.042
CCTCCTTC	-0.213
AGTGCCAG	-0.0267
ACGGAGCT	0.373
ACGTCCGA	0.333
GTCCCATA	-0.0984

Sequence	PBM E-score
TAGCGATA	0.0393
AGCTGTTA	-0.234
AATCCCAA	0.0066
CCGAGGAG	0.0924
CTCCGAGA	0.187
AACGGCAG	0.107
AATCCCGT	0.419
AGCGGTGC	0.396
AGGAGGGG	-0.302
AACCTAGC	-0.17
CGGTCGGA	0.313
CCCCGAGG	0.148
CGGACCAC	0.134
GCCTCCTA	-0.0585
GGGATTTA	0.351
CGACCAGC	0.128
CAACTCCG	0.342
AACGGGGG	0.296
AACGGTGC	0.332
ATAACTCC	0.429
ACCGCCTA	0.206
ATAATCCC	0.389
CCGGCGGA	0.385
GGGCCATA	0.0906
CCCGTCGC	0.25

Sequence	PBM E-score
GCCGATGA	0.357
CGGGACTC	0.184
ACGCGGAC	0.241
ATAGTACG	-0.0437
CCCGACCC	0.247
CGGCTCTA	0.391
CGGCGCCA	0.377
AAACCGAA	-0.0132
AGACCGCC	0.364
CTGATTAC	-0.0945
ACGAGAAA	-0.0778
AGCGGAGA	0.236
CATATCCG	0.15
ACGGAGAA	0.188
ACTTGCAT	0.0144
AGCCGCTG	0.14
CAGCCCGC	0.141
TGCCTCCA	-0.237
CCCGGTGA	0.261
CATCGCCG	0.264
GAACCGGC	0.213
TCCGTGAA	0.171
AGGGGGGA	-0.38
AGGCCCTA	-0.0592
GTCGGCAC	0.374

Sequence	PBM E-score
CCTGTTTA	0.0509
TCAGCAGA	-0.329
GACGCCGC	0.406
CCGCCGCA	0.301
CACCGTTA	0.367
GGCCGGCA	0.289
CTCTTGAC	-0.182
CCCTCAAC	-0.125
GCCGACGA	0.308
CCAAGCAG	-0.122
GATTCTCC	0.112
CCCATATA	0.0651
AGTCGGGC	0.312
GTCCGCCA	0.4
CGCAGAAA	-0.114
AACCCGAC	0.347
CGGAATTC	0.0284
CGCGGTCA	0.21
CCACCGAA	0.117
CACTGCCC	-0.0546
AGGTGTTC	-0.101
ACGCCTAT	-0.198
AGCATGGC	-0.178
AGTACCGG	0.367
AGGTCCAC	-0.0841

Sequence	PBM E-score
ACACCGCT	0.419
ATAATGCC	0.386
ACTGTTAC	-0.163
ACTGCGCG	0.122
AACAGGCA	-0.186
CGGGGTGA	0.432
ACGGGGTC	0.362
GCGCCAGC	0.112
ATCCCCCG	0.292
CTTGGGAC	-0.0832
ACACCGTC	0.424
CCACCTTC	-0.199
ACCCCGAG	0.351
GGGAGTGA	-0.0152
CTCATGCC	-0.103
CCCTCTTA	-0.167
GCTTGGCC	0.143
CTAGCGCC	0.172
CGAGACTA	-0.0587
AGGCCGAC	0.406
ACCGCCTG	0.25
GGGTGGTA	-0.0756
CACGCCGC	0.293
GGGCGGTA	0.346
GGGTACCA	-0.157

Sequence	PBM E-score
CGTTGTCC	-0.0582
ATAAGCCC	0.406
GCACCGAA	0.358
GTACCGAA	0.145
GAATCCTC	-0.239
CAAACGCC	0.243
AGGCCACC	-0.188
ATATGTCG	0.083
CCGACGCG	0.378
AGCACTTA	-0.0929
CGGCTTCA	0.259
ATGCCGAC	0.386
ATGTCCGC	0.443
CCCGCCCA	0.258
ACTTTCCA	-0.0496
GAGCTCAA	0.0147
AGGGCATA	-0.0797
GGGTATCA	-0.079
ACCAGACA	-0.0752
GACCCCCA	-0.201
AGCTCCTC	-0.184
ACCCCTGA	-0.108
AAGACCTT	-0.073
GTCGGATA	0.371
CAAACCCG	0.216

Sequence	PBM E-score
GGGCGCCC	0.147
CGGCGCCG	0.309
CGGCAATC	0.185
CACCAGCG	-0.06
AGAGAACC	-0.125
CTTACCGC	0.193
CAATTCGC	0.0656
CGCTGTTC	0.0181
GCCACCGC	0.335
GGCGGGGA	0.366
AACTCCGG	0.436
CCCCGCCG	0.381
AACACTGT	-0.22
CAAAAGAG	-0.072
TCCCACAA	0.0012
CAATCCGG	0.167
CTGTGGCA	-0.279
ACTCTGTG	-0.0679
ATCTGGCC	0.0703
AAAGTCCT	0.108
ACTCGGGG	0.185
CGGTATAG	0.179
